# TGFb SMAD3 inh: blocks TGF-b signaling; HepG2 CAGA-GFP TGF-b/SMAD3 reporter, GFP fluorescence, 18 h; TGF-beta stimulated, 500 pg/mL final; Potency, µM (series often up to 46.1 µM), for the others: top-dose activity, negative = inhibition, hits mostly inhibitors; 410,000 compounds, 1.2% hits; AID 588855; further: on the % scale 0 is the no-effect control and ±100 the full control effect; nearly all actives have a fitted effect of over 65% in size
#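 First, reporter cells (HEPG2 CAGA-GFP) rested 2 h at 37 degrees C. Next, compounds were pinned in and TGF-beta added to 500 pg/mL final. After 18 h, GFP was imaged per cell and summed per well.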
# S2 tox: cell viability loss in ATXN counter-screen; S2 cells (HEK-293 line with an ATXN2-luciferase reporter) viability, CellTiter-Fluor protease fluorescence, 24 h; Potency, µM (series often up to 56.7 µM), hits mostly cytotoxic; 400,000 compounds, 0.49% hits; further: nearly all actives have a fitted effect of over 40% in size
# HepG2 tox: kills HepG2 cells in TGF-b inhibitor counter-screen; HepG2 CAGA-GFP viability, ATP luminescence, 18 h; Potency, µM (highest dose often 46.1 µM), for the others: top-dose activity change, negative = cytotoxicity, usual class: cytotoxic; 410,000 compounds, 0.76% hits
#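 CellTiter-Glo luminescence gave cytotoxicity after 18 hours at 37 degrees C. The cells were HepG2 CAGA-GFP in 1% FBS DMEM, stimulated with 500 pg/mL TGF-beta after compound addition. %Activity was normalised to no-cell wells (complete cell-killing) and DMSO (no toxicity), and curves were fitted and classified.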
# ATXN2 expr inh: reduces ATXN2 reporter expression in HEK-293 cells. 360,000 compounds, 0.72% hits. Potency, µM (titrated, usually from 57 µM), for the others: top-dose activity change, negative = inhibition, actives largely listed as inhibitors. HEK-293 ATXN2-luciferase reporter, luminescence, 24 h. AID 1745845; further: on the % scale 0 is the no-effect control and ±100 the full control effect; nearly all actives have a fitted effect of over 55% in size
#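 ATXN2-luciferase reporter cells (luciferase flanked by upstream and downstream ATXN2 gene portions) were treated 24 h at 37 °C with compounds at up to 57 uM. SteadyGlo luminescence gave expression; GF-AFC fluorescence gave viability.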
# GLP1R inv ag: acts as inverse agonist at human GLP-1 receptor; P43220; HEK293 GLP-1R CRE-luciferase, luminescence, 24 h; GLP-1R form is constitutively active; Potency, µM (series often up to 38.3 µM), without a hit: top-dose activity change, negative = inhibition, usual class: inhibitors; 410,000 compounds, 1.6% hits; further: on the % scale 0 is the no-effect control and ±100 the full control effect; nearly all actives have a fitted effect of over 55% in size
# Target sequence (P43220 whole entry, looked up): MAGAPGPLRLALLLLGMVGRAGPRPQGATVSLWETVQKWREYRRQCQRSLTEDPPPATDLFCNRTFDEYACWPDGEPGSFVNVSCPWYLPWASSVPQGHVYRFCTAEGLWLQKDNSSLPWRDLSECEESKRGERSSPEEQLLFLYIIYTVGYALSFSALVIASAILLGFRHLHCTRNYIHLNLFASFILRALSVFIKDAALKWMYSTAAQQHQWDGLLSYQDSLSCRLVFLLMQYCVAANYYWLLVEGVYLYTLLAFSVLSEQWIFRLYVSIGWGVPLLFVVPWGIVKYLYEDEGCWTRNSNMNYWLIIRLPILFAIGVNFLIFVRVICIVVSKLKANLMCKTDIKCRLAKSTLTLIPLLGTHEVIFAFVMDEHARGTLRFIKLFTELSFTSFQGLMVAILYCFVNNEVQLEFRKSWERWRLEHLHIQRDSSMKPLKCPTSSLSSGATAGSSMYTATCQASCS
#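 Using stably transfected HEK293 (constitutively active GLP-1R, cAMP-luciferase reporter), compounds were incubated 24 hr and luciferase measured by luminescence.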
# GLP1R ag: GLP-1 receptor (human) agonism; HEK293 GLP-1R CRE-luciferase, luminescence, 4-6 h; cells express a hypersensitive GLP-1R form; AID 624172; Potency, µM (doses to about 45.6 µM), for inactives: top-dose activation, hits mostly activators; 380,000 compounds, 0.007% hits; P43220; further: % of control where 0% means no effect
# * = called active by the depositor; i = inactive; u = inconclusive; x = not tested or not shown; [ ] = another dose, or the depositor's remark. Compounds with a hit are over-represented: about 3.7% of the library has one in this group of screens. The call rests on the fitted dose curve; in most records, active means well fitted curve in the direction sought with a large enough effect; inconclusive means small, poorly fitted or top-dose-only effect, or another doubt; inactive means no such curve, though single readings can be large; an effect the other way counts as inactive or inconclusive. Potency means the concentration at half of the fitted maximal effect.
SMILES,TGFb SMAD3 inh,S2 tox,HepG2 tox,ATXN2 expr inh,GLP1R inv ag,GLP1R ag
CCOC(=O)C(=CNc1ccc2c(c1)nnn2-c1ccc(Cl)cc1)C(=O)OCC,7.6%,u,16.2%,23.8µM*,6.5%,0.5%
Cc1ccc(Nc2c(F)cccc2Cl)c(CC(=O)O)c1,x,i,x,1.8%,x,1.1%
C=CCn1c(SCc2ccc(C(=O)Nc3nccs3)cc2)nnc1-c1ccc(C)c(Cl)c1,0.0%,u,-19.9%,u,4.47µM*,-5.5%
CCOC(=O)c1ccc(N2C(=O)c3[nH]nc(-c4ccccc4)c3C2c2ccc(CC)cc2)cc1 (stereo not drawn),11.2µM*,x,11.2µM*,u,11.2µM*,-5.5%
Cc1nnc(N/N=C/c2ccc(-c3ccccc3F)o2)n1N,u,i,-96.1%,-2.1%,24.3%,0.2%
O=C(/C=C/c1cccc([N+](=O)[O-])c1)NCCSCc1ccc(Cl)cc1Cl,12.6µM*,i,-26.4%,u,u,14.2%
CC(C)(C)C(=O)N/C(N)=N/c1nc2ccccc2o1,-14.2%,i,-45.3%,55.0%,11.2µM*,4.8%
Cn1nnnc1Sc1ncnc2scc(-c3cccc(F)c3)c12,10µM*,u,-109.9%,u,x,-9.7%
O=C(O)CCNc1cc(N2CCc3ccccc3CC2)nc(-c2ccccn2)n1,x,x,x,-20.8%,x,x
NC(CSC1(c2ccc(F)cc2)c2ccccc2-c2ccccc21)C(=O)O (stereo not drawn),1.8%,u,-9.2%,x,u,0.3%
NCC[C@H](O)C(=O)N[C@@H]1C[C@H](N)[C@@H](O[C@H]2O[C@H](CN)CC[C@H]2N)[C@H](O)[C@H]1O[C@H]1O[C@H](CO)[C@@H](O)[C@H](N)[C@H]1O,x,x,x,x,x,27.0%
C[C@H](C(=O)OCO/N=[N+](\[O-])N1CCCC1)c1cccc2ccccc12,u,x,-20.1%,x,x,x
CN1CCN(CCCN2c3ccccc3Sc3ccccc32)CC1,x,u,x,x,x,-5.3%
COc1ccc(CCNC(=O)c2cnn(-c3nccc(-c4cccs4)n3)c2C)cc1OC,x,i,x,x,x,x
Cc1[nH]n(-c2ccc([N+](=O)[O-])cc2)c(=O)c1/C=N/N1CCOCC1,2.3%,i,1.41µM*,-8.0%,16.8%[7.66 µM],13.0%
CCCc1c(C(=O)N/N=C/c2c[nH]c3ccccc23)nnn1-c1nonc1N,-1.7%,x,-24.7%,x,u,-6.3%
O=C(NC1CC(=O)N(c2ccc(F)cc2)C1)C1CCCC1 (stereo not drawn),-31.5%,x,-3.1%,x,-0.6%,x
Cc1c(C(=O)N2CC3CCC2C3)sc2ncnc(NCc3ccco3)c12 (stereo not drawn),x,i,x,x,x,x
c1csc(-c2nc3c4ccccc4c4ccccc4c3[nH]2)c1,u,i,-6.9%,2.3%,5.01µM*,-9.2%
Cc1cc(C)cc(N2CCn3c2nc2c3c(=O)n(CCc3ccccc3)c(=O)n2C)c1,21.5%,i,1.3%,10.9%,9.9%,x
CC(C)CC1NC(=O)N(CC(=O)Nc2ccc(OCc3ccccc3)cc2)C1=O (stereo not drawn),1.4%,i,-3.6%,5.4%,11.2µM*,3.8%
Cc1ccc(CN(Cc2ccco2)C(=O)c2cccc(C)c2)cc1,-6.7%,i,-15.6%,-3.1%,11.2µM*,x
COC(=O)c1nn(-c2ccc(OC)cc2)c(=O)cc1O,3.8%,i,8.4%,8.1%,-1.4%,-4.2%
CCc1c(C2(O)CCCCC2)[nH]c2cc(C(F)(F)F)ccc12,u,31.6µM*,14.1µM*,u,u,0.3%
